# Test results taken from PubChem BioAssay (NCATS).
# Records with an inconclusive call do not appear. Calls of active or inactive are those of the source. Calls follow the shape of the dose curve; as a rule, active = well fitted curve in the direction sought with a large enough effect; inconclusive = small, poorly fitted or top-dose-only effect, or another doubt; inactive = no such curve, though single readings can be large; an effect the other way counts as inactive or inconclusive.
# Experiment: qHTS of pediatric cancer cell lines to identify multiple opportunities for drug repurposing: Primary screen for Rh18 cells (AID 1347102); also: nearly all actives have a fitted effect of over 65% in size
# Settings: Rh18 rhabdomyosarcoma viability, CellTiter-Glo luminescence, 48 h; series mostly up to 46 µM
# In short: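 Cells (500-1,000/well) in growth media were settled 5 h at 37 degrees C, then given compounds for 48 h. Viability was read as CellTiter-Glo luminescence. Primary runs used MIPE at 11 points (0.78 nM-46 µM) and NPC at 8 points (0.59 nM-46 µM); follow-ups used 11 points.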
# Potency is read from the fitted curve at half-maximal effect.
row,Compound,Potency
1,Cc1cc(Nc2cc(CN3CCOCC3)c3nc(C)c(Cc4ccc(Cl)cc4F)n3n2)n[nH]1,13.2 µM (active)
2,COCCOc1ccc2c(c1)ncn2-c1ccc2cccc(N3CCC(N)CC3)c2n1,26.4 µM (active)
3,Cc1cn2c(-c3cn[nH]c3)cnc2c(Nc2ccc(C(=O)N3CCNCC3)cc2F)n1,16.6 µM (active)
4,Nc1nccc(Oc2ccc(NC(=O)c3c[nH]cc(-c4ccc(F)cc4)c3=O)cc2F)c1Cl,18.7 µM (active)
5,C=CC(=O)Nc1cccc(Oc2nc(Nc3ccc(N4CCN(C)CC4)cc3OC)ncc2Cl)c1,20.9 µM (active)
6,COC(=O)Nc1ccc(-c2nc(N3CCOCC3)c3cnn(C4CCN(Cc5cccnc5)CC4)c3n2)cc1,0.935 µM (active)
7,Cc1cc(CN2CCN(c3c(Br)cnc4nc(-c5ccc(N6CCN(C)CC6)cc5)[nH]c34)CC2)no1,20.9 µM (active)
8,Nc1cccc(-c2cc3c(Oc4cccc(O)c4)ncnc3[nH]2)c1,11.8 µM (active)
9,COc1cccc(-c2ccc(NC(=O)C3=C(C(=O)O)CCC3)c(F)c2)c1,inactive

# Experiment: qHTS of pediatric cancer cell lines to identify multiple opportunities for drug repurposing: Primary screen for OHS-50 cells (AID 1347103); also: nearly all actives have a fitted effect of over 40% in size
# Settings: OHS-50 osteosarcoma viability, CellTiter-Glo luminescence, 48 h; series mostly up to 57.3 µM
# In short: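 Cells (500-1,000/well) rested 5 h, then received compounds for 48 h; metabolically active cells were measured by CellTiter-Glo luminescence. Final concentrations spanned up to 46 µM (MIPE, 11-point) or 0.59 nM-46 µM (NPC, 8-point) in primary screens, 11-point in follow-ups.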
row,Compound,Potency
1,CC(C)=CCCC(C)=CCCC(C)=CCSc1ccccc1C(=O)O,1.53 µM (active)
2,COc1cc(OC2CCN(C)CC2)ccc1Nc1ncc2c(n1)n(C1CCCC1)c(=O)n2C,19.3 µM (active)
3,Fc1cc(-c2cccc3ncc(-c4cnn(C5CCNCC5)c4)nc23)cc(F)c1CN1CCOCC1,19.3 µM (active)
4,Cn1cc(-c2ccncc2)c(-c2ccc(OCc3ccc4ccccc4n3)cc2)n1,3.06 µM (active)
5,COC(=O)[C@]12CCC(C)(C)C[C@@H]1[C@@H]1C(=O)C=C3[C@@]4(C)C=C(C#N)C(=O)C(C)(C)[C@@H]4CC[C@@]3(C)[C@]1(C)CC2,0.685 µM (active)
6,Cn1c(=O)n(-c2ccc(C(C)(C)C#N)cc2)c2c3cc(-c4cnc5ccccc5c4)ccc3ncc21,0.109 µM (active)
7,COc1cc2c(Oc3ccc4[nH]c(C)cc4c3F)ncnc2cc1OCCCN1CCCC1,30.6 µM (active)
8,O=C(CCCCCCC(=O)Nc1ccc([C@H]2O[C@@H](CSc3nc(-c4ccccc4)c(-c4ccccc4)o3)C[C@@H](c3ccc(CO)cc3)O2)cc1)NO,15.3 µM (active)
9,CCN1CCN(CC(=O)Nc2ccc(-c3cccc4c(=O)cc(N5CCOCC5)oc34)c3sc4ccccc4c23)CC1,0.172 µM (active)
10,NCC(=O)Nc1ccc(-n2nc(C(F)(F)F)cc2-c2ccc3c(ccc4ccccc43)c2)cc1,30.6 µM (active)
11,Cc1cccc(C=NNc2cc(N3CCOCC3)nc(OCCc3ccccn3)n2)c1,24.3 µM (active)
12,NC1(Cc2ccc(Cl)cc2)CCN(c2ncnc3[nH]ccc23)CC1,6.11 µM (active)
13,Cn1c2ccccc2c2c3c(c4c5ccccc5n(CCC#N)c4c21)CNC3=O,5.44 µM (active)
14,Cc1cc(Nc2cc(CN3CCOCC3)c3nc(C)c(Cc4ccc(Cl)cc4F)n3n2)n[nH]1,27.3 µM (active)
15,COCCOc1ccc2c(c1)ncn2-c1ccc2cccc(N3CCC(N)CC3)c2n1,19.3 µM (active)
16,Cc1cn2c(-c3cn[nH]c3)cnc2c(Nc2ccc(C(=O)N3CCNCC3)cc2F)n1,13.7 µM (active)
17,Nc1nccc(Oc2ccc(NC(=O)c3c[nH]cc(-c4ccc(F)cc4)c3=O)cc2F)c1Cl,7.69 µM (active)
18,NC(=O)c1c(OCc2c(F)cc(Br)cc2F)nsc1NC(=O)NCCCCN1CCCC1,24.3 µM (active)
19,CC(=O)c1c(C)c2cnc(Nc3ccc(N4CCNCC4)cn3)nc2n(C2CCCC2)c1=O,19.3 µM (active)
20,COC(=O)C1=C(C)NC(C)=C(C(=O)OCCN2CCN(C(c3ccccc3)c3ccccc3)CC2)C1c1cccc([N+](=O)[O-])c1 (stereo not given),15.5 µM (active)
21,CC1(O)CC(c2nc(-c3ccc4ccc(-c5ccccc5)nc4c3)c3c(N)nccn23)C1 (stereo not given),0.544 µM (active)
22,C=CC(=O)Nc1cccc(Oc2nc(Nc3ccc(N4CCN(C)CC4)cc3OC)ncc2Cl)c1,4.85 µM (active)
23,COC(=O)Nc1ccc(-c2nc(N3CCOCC3)c3cnn(C4CCN(Cc5cccnc5)CC4)c3n2)cc1,0.109 µM (active)
24,Cc1cc(Nc2ncnc3ccc(-c4ccc(CNCCS(C)(=O)=O)o4)cc23)ccc1Oc1ccn2ncnc2c1,1.22 µM (active)
25,O=C(O)C1(Cc2cccc(Nc3nccs3)n2)CCC(Oc2cccc(Cl)c2F)CC1 (stereo not given),0.544 µM (active)
26,O=C(O)c1ccc2cc(-c3ccc(O)c(C45CC6CC(CC(C6)C4)C5)c3)ccc2c1,0.243 µM (active)
